24 molecules from PubChem BioAssay (Tox21) can be followed below.

Values joined by “and” are separate entries in the source; they are usually repeats but may differ in a detail not shown here. Identical values can stand only once. Records with an inconclusive call do not appear. A structure can be active in one record and inactive in another. Active and inactive are the calls of the source. Unless noted, calls follow the shape of the dose curve; as a rule, active = well fitted curve in the direction sought with a large enough effect in the repeat runs; inconclusive = weak or mixed curves; inactive = no such curve, though single readings can be large; an effect the other way counts as inactive or inconclusive.

Experiment [1] can be described thus: qHTS assay for small molecule agonists of the p53 signaling pathway (AID 651631; calls by dose curve; also: nearly all actives have a fitted effect of over 15% in size; also: potency is read from the fitted curve at half-maximal effect). In short, it runs like this:
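HCT-116 cells carrying a beta-lactamase reporter under p53 response elements were dosed with compound for 16 h at 37 °C. LiveBLAzer B/G FRET substrate was then added for 2 h at room temperature, and fluorescence intensity was read to detect pathway agonism.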
In general terms: qHTS replaces the single test concentration by a dilution series.

The nature of experiment [2]: qHTS assay for small molecules that induce genotoxicity in human embryonic kidney cells expressing luciferase-tagged ATAD5 (AID 651632). Also: nearly all actives have a fitted effect of over 15% in size. In short, it runs like this: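 Quantitative HTS in HEK293T expressing luciferase-tagged ATAD5, whose levels rise upon DNA damage. Exposure ran 16 hr at 37C and 5% CO2, with luminescence read 30 min after Amplite addition at room temperature.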

A short description of experiment [3]: qHTS assay for small molecule agonists of the p53 signaling pathway - cell viability (AID 651633; calls by dose curve;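 also: p53RE-bla HCT reporter cells with a stable beta-lactamase p53 reporter; series mostly up to about 83 µM; nearly all actives have a fitted effect of over 30% in size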). In short, it runs like this: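 Viability counter-read: CellTiter-Glo luminescence (30 min, room temperature) in the same p53RE-bla plates. These plates had been exposed to compounds for 16 h at 37 C.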
A short description of experiment [4]: qHTS assay for small molecules that induce genotoxicity in human embryonic kidney cells expressing luciferase-tagged ATAD5 - cell viability (AID 651634; calls by dose curve; also: nearly all actives have a fitted effect of over 25% in size). In short, it runs like this: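 After 15.5 hr incubation with compound at 37C, 5% CO2, HEK293T ATAD5-luciferase cells received CellTiter-Fluor reagent; fluorescence intensity was quantified following 30 min at 37C.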

Experiment [5] can be described thus: qHTS assay for small molecule disruptors of the mitochondrial membrane potential - cell viability (AID 720634; calls by dose curve;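 also: human HepG2 liver cancer cells; series mostly up to about 83 µM; nearly all actives have a fitted effect of over 20% in size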). Put shortly: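 ATP-based luminescent viability readout (CellTiter-Glo, 30 min, room temperature) in HepG2 cells multiplexed with the m-MPI membrane potential dye; compound exposure lasted 1 hr at 37 C.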
Experiment [6] is described as follows: qHTS assay for small molecule disruptors of the mitochondrial membrane potential (AID 720635). Also: potency is read from the fitted curve at half-maximal effect. Put shortly: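 Mitochondrial membrane potential tracked with Mito-MPS dye, red aggregates (ex 540/em 590 nm) against green monomers (ex 490/em 535 nm). Compound treatment 1 hr at 37C, dye 30 min in HepG2.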
Experiment [7] is described as follows: qHTS assay to test for compound auto fluorescence at 590 nm (red) in HepG2 cells (AID 720674). In short, it runs like this:
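We screened compounds on adherent HepG2 cells, incubating them for an hour at 37 C in 5% CO2 before reading emission at 590 nm under 540 nm excitation; values reflect equivalence to Rose Bengal sodium fluorescence.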

Experiment [8] is described as follows: qHTS assay to test for compound auto fluorescence at 535 nm (green) in HepG2 cells (AID 720675).
Experiment [9] can be described thus: qHTS assay to test for compound auto fluorescence at 460 nm (blue) in HEK293 cells (AID 720678). In short, it runs like this: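 HEK293 cells (2,000 per well, medium with 10% dialyzed FBS) attached for 4-5 hr at 37C, then received compound and stood overnight at 37C, 5% CO2. Blue fluorescence was read at Ex/Em 405/460 nm and expressed relative to triamterene.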

A short description of experiment [10]: qHTS assay to test for compound auto fluorescence at 590 nm (red) in HEK293 cells (AID 720679). In short, it runs like this: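 HEK293 cells (2,000/well, medium with 10% dialyzed FBS) attached for 4-5 hr at 37C, received 23 nL compound and were incubated overnight at 37C, 5% CO2. Red fluorescence was then read at 540/590nm Ex/Em, referenced to Rose Bengal sodium.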

As for `Nc1ccc([As](=O)(O)O)cc1`, the Potency result in [1], in experiment [2], in experiment [3], in [4], in experiment [5] and in [6] was “inactive” in each case. Also, the molecule was classed as inactive in experiment [7], in experiment [8], in [9] and in experiment [10].
Take `O=C(O)CCCc1ccc(N(CCCl)CCCl)cc1`: the Potency in experiment [1] was 23.7 µM (active) and 61.4 µM (active) and 34.4 µM (active). In addition, the Potency result in experiment [2], in experiment [3], in experiment [4], in [5] and in experiment [6] was “inactive” in each case. Also, the call in experiment [7], in experiment [8], in [9] and in experiment [10] was inactive.
Regarding `Cc1cccc(C)c1N`, the Potency entry in experiment [1], in experiment [2], in [3], in [4], in [5] and in experiment [6] was “inactive” each time. The result in experiment [7], in [8], in experiment [9] and in experiment [10] was inactive.
Take `Clc1cnc(Oc2ccc(Oc3ncc(Cl)cc3Cl)cc2)c(Cl)c1`: the Potency result in [1], in [2], in experiment [3], in [4] and in [5] was “inactive” each time. Also, the Potency in [6] was 10.7 µM (active) and 48.6 µM (active). The result in [7], in [8], in [9] and in experiment [10] was inactive.
`CCOP(=S)(OCC)Oc1ccc([N+](=O)[O-])cc1`: the Potency result in experiment [1], in [2], in experiment [3], in experiment [4] and in experiment [5] was “inactive” each time. Also, in experiment [6], the Potency was 55.1 µM (active) and inactive. Further, the result in experiment [7], in experiment [8], in experiment [9] and in [10] was inactive.
Consider `COC(C)(C)CCCC(C)C/C=C/C(C)=C/C(=O)OC(C)C` (stereo not drawn), for which the Potency entry in [1], in experiment [2], in experiment [3], in experiment [4] and in [5] was “inactive” in each case. In addition, the Potency result in experiment [6] was “inactive and 21.3 µM (active)”. Further, the result in experiment [7], in [8], in experiment [9] and in [10] was inactive.
On to `CN(C)CCC#N`, for which the Potency entry in experiment [1], in experiment [2], in experiment [3], in experiment [4], in [5] and in [6] was “inactive” throughout. For the same molecule, the outcome in experiment [7], in experiment [8], in experiment [9] and in experiment [10] was inactive.
With `Cl/C=C/Cl`, the Potency entry in [1], in [2], in experiment [3], in [4], in experiment [5] and in experiment [6] was “inactive” in each case. Also, the call in experiment [7], in experiment [8], in experiment [9] and in experiment [10] was inactive.
Regarding `O=C(O)COc1ccccc1`, the Potency entry in [1], in experiment [2], in [3], in experiment [4], in [5] and in experiment [6] was “inactive” in each case. For the same molecule, the molecule was classed as inactive in [7], in [8], in experiment [9] and in experiment [10].
Turning to `O=C(O)C1C(C(=O)O)C2(Cl)C(Cl)=C(Cl)C1(Cl)C2(Cl)Cl` (stereo not drawn), the Potency entry in [1], in experiment [2], in experiment [3], in experiment [4], in experiment [5] and in [6] was “inactive” each time. Besides, the call in experiment [7], in experiment [8], in [9] and in experiment [10] was inactive.
On to `COS(=O)(=O)OC`, for which the Potency entry in experiment [1], in experiment [2], in experiment [3], in [4], in [5] and in [6] was “inactive” in each case. In addition, the result in experiment [7], in experiment [8], in experiment [9] and in [10] was inactive.
`CNCC(O)c1ccc(O)cc1` (stereo not drawn): the Potency entry in experiment [1], in [2], in [3], in [4], in experiment [5] and in experiment [6] was “inactive” throughout. Moreover, the result in experiment [7], in experiment [8], in experiment [9] and in experiment [10] was inactive.
`Nc1nc(N)nc(NC2CC2)n1`: the Potency entry in experiment [1], in experiment [2], in experiment [3], in [4], in experiment [5] and in experiment [6] was “inactive” each time. The molecule was classed as inactive in [7], in [8], in experiment [9] and in [10].
Regarding `Cc1cc(Cl)ccc1OC(C)C(=O)O` (stereo not drawn), the Potency result in [1], in experiment [2], in [3], in experiment [4], in experiment [5] and in experiment [6] was “inactive” in each case. Moreover, the molecule was classed as inactive in [7], in experiment [8], in experiment [9] and in [10].
As to `C=CC#N`, the Potency result in [1], in [2], in [3], in experiment [4], in experiment [5] and in [6] was “inactive” throughout. The result in experiment [7], in experiment [8], in [9] and in experiment [10] was inactive.
As to `CNC(=O)Oc1cccc2ccccc12`, the Potency entry in [1], in experiment [2], in experiment [3], in experiment [4] and in experiment [5] was “inactive” throughout. Besides, the Potency in experiment [6] was 13.3 µM (active). For the same molecule, the molecule was called inactive in experiment [7], in experiment [8], in experiment [9] and in experiment [10].
On to `Nc1cc(Cl)cc(Cl)c1`, for which the Potency entry in experiment [1], in experiment [2], in experiment [3], in experiment [4], in experiment [5] and in [6] was “inactive” throughout. The molecule was classed as inactive in [7], in [8], in experiment [9] and in experiment [10].
`Cc1cc(O)ccc1Cl`: the Potency result in experiment [1], in experiment [2], in experiment [3], in experiment [4] and in experiment [5] was “inactive” in each case. In addition, the Potency in experiment [6] was 10.6 µM (active) and 49.4 µM (active) and 27.3 µM (active). The result in [7], in experiment [8], in experiment [9] and in experiment [10] was inactive.
For `CNC(=O)O/N=C/C(C)(C)SC`, the Potency result in experiment [1], in experiment [2], in experiment [3], in experiment [4] and in experiment [5] was “inactive” each time. Also, the result in [7], in [8], in experiment [9] and in experiment [10] was inactive.
Take `CNC(=O)O/N=C/C(C)(C)S(C)(=O)=O`: the Potency result in [1], in experiment [2], in [3], in [4], in experiment [5] and in experiment [6] was “inactive” throughout. Moreover, the outcome in experiment [7], in experiment [8], in experiment [9] and in experiment [10] was inactive.
In the case of `CCOC(=O)CC(SP(=O)(OC)OC)C(=O)OCC` (stereo not drawn), the Potency result in [1], in experiment [2], in experiment [3], in experiment [4], in experiment [5] and in experiment [6] was “inactive” throughout. The call in experiment [7], in [8], in [9] and in experiment [10] was inactive.
As to `Nc1ncc([N+](=O)[O-])s1`, the Potency entry in [1], in experiment [2], in experiment [3], in experiment [4] and in experiment [5] was “inactive” each time. The outcome in experiment [7], in [8], in experiment [9] and in experiment [10] was inactive.
As to `[N-]=[N+]=CC(=O)OC[C@H](N)C(=O)O`, the Potency result in experiment [1], in experiment [2], in experiment [3], in [4], in [5] and in [6] was “inactive” each time. In addition, the result in experiment [7], in experiment [8], in experiment [9] and in [10] was inactive.
Consider `CSc1nnc(C(C)(C)C)c(=O)n1N`, for which the Potency result in [1], in experiment [2], in experiment [3], in [4], in [5] and in experiment [6] was “inactive” throughout. Also, the molecule was classed as inactive in experiment [7], in [8], in experiment [9] and in [10].
